{
  "source": "PubChem BioAssay AID1159580",
  "about": "(chemical genetic matrix, 2015)",
  "experiment": "chemical genetic growth profiling, strain panel (AID 1159580);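 also: tested at 20 µM; growth read once vehicle control cultures reached saturation at 30 °C; 1 = growth at the plate median or of vehicle wells; lower values mean less growth of the strain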",
  "conditions": "S. cerevisiae deletion strains, growth OD",
  "note": "Values joined by “and” are separate entries in the source; they are usually repeats but may differ in a detail not shown here. Equal entries are not always repeated. About 2,000 (36%) of roughly 5,500 compounds were called active. Roughly 18% stayed inconclusive and do not appear here. Some of the results follow. Unmarked numbers belong to inactive results. Rule as the data show it: active = normalized growth mostly below about 0.91 (no sharp cut-off); inconclusive = no clear call, values can overlap the other calls; inactive = mostly above about 0.92.",
  "data": [
    {"compound": "C[C@]12CCC3c4ccc(O)cc4CCC3C1CC[C@@H]2O", "note": "(some centres undefined)", "values": [
      {"measurement": "normalized growth", "setting": "locus YAL013W, strain DEP1, active compounds read low", "value": 1.01},
      {"measurement": "normalized growth", "setting": "locus YAL021C, strain ccr4, active compounds read low", "value": 0.983},
      {"measurement": "normalized growth", "setting": "locus YAL026C, strain drs2, active compounds read low", "value": 0.943},
      {"measurement": "normalized growth", "setting": "locus YAL030W, strain snc1, active compounds read low", "value": 1.01},
      {"measurement": "normalized growth", "setting": "locus YBL061C, strain skt5, active compounds read low", "value": 0.961},
      {"measurement": "normalized growth", "setting": "locus YBR009C, strain hhf1, active compounds read low", "value": 0.91},
      {"measurement": "normalized growth", "setting": "locus YBR021W, strain FUR4, active compounds read low", "value": "0.783 (active)"},
      {"measurement": "normalized growth", "setting": "locus YBR023C, strain chs3, active compounds read low", "value": 0.992},
      {"measurement": "normalized growth", "setting": "locus YBR171W, strain sec66, active compounds read low", "value": 1.01},
      {"measurement": "normalized growth", "setting": "locus YBR229C, strain ROT2, active compounds read low", "value": 1.01},
      {"measurement": "normalized growth", "setting": "locus YBR231C, strain swc5, active compounds read low", "value": 0.946},
      {"measurement": "normalized growth", "setting": "locus YBR279W, strain paf1, active compounds read low", "value": 0.993},
      {"measurement": "normalized growth", "setting": "locus YCL011C, strain gbp2, active compounds read low", "value": 0.988},
      {"measurement": "normalized growth", "setting": "locus YCL016C, strain dcc1, active compounds read low", "value": 0.975},
      {"measurement": "normalized growth", "setting": "locus YCL029C, strain bik1, active compounds read low", "value": 0.996},
      {"measurement": "normalized growth", "setting": "locus YCL061C, strain MRC1, active compounds read low", "value": 0.988},
      {"measurement": "normalized growth", "setting": "locus YCL069W, strain vba3, active compounds read low", "value": 1.01},
      {"measurement": "normalized growth", "setting": "locus YCR088W, strain abp1, active compounds read low", "value": 1.03},
      {"measurement": "normalized growth", "setting": "locus YDL005C, strain med2, active compounds read low", "value": 1.02},
      {"measurement": "normalized growth", "setting": "locus YDL035C, strain GPR1, active compounds read low", "value": 0.912},
      {"measurement": "normalized growth", "setting": "locus YDL040C, strain nat1, active compounds read low", "value": 1.02},
      {"measurement": "normalized growth", "setting": "locus YDL074C, strain BRE1, active compounds read low", "value": 0.882},
      {"measurement": "normalized growth", "setting": "locus YDL101C, strain DUN1, active compounds read low", "value": 1},
      {"measurement": "normalized growth", "setting": "locus YDL185W, strain tfp1, active compounds read low", "value": 0.979},
      {"measurement": "normalized growth", "setting": "locus YDL192W, strain arf1, active compounds read low", "value": 0.958},
      {"measurement": "normalized growth", "setting": "locus YDR001C, strain nth1, active compounds read low", "value": 1.03},
      {"measurement": "normalized growth", "setting": "locus YDR069C, strain doa4, active compounds read low", "value": 1},
      {"measurement": "normalized growth", "setting": "locus YDR101C, strain arx1, active compounds read low", "value": 0.958},
      {"measurement": "normalized growth", "setting": "locus YDR137W, strain rgp1, active compounds read low", "value": "0.83 (active)"},
      {"measurement": "normalized growth", "setting": "locus YDR150W, strain NUM1, active compounds read low", "value": 1.03},
      {"measurement": "normalized growth", "setting": "locus YDR159W, strain sac3, active compounds read low", "value": 0.954},
      {"measurement": "normalized growth", "setting": "locus YDR162C, strain NBP2, active compounds read low", "value": 0.987},
      {"measurement": "normalized growth", "setting": "locus YDR195W, strain ref2", "value": "1.27 [resistant] (active)"},
      {"measurement": "normalized growth", "setting": "locus YDR297W, strain sur2, active compounds read low", "value": 0.992},
      {"measurement": "normalized growth", "setting": "locus YDR318W, strain mcm21, active compounds read low", "value": 0.996},
      {"measurement": "normalized growth", "setting": "locus YDR334W, strain swr1, active compounds read low", "value": 1.02},
      {"measurement": "normalized growth", "setting": "locus YDR335W, strain msn5, active compounds read low", "value": 0.985},
      {"measurement": "normalized growth", "setting": "locus YDR388W, active compounds read low", "value": 0.997},
      {"measurement": "normalized growth", "setting": "locus YDR392W, strain spt3, active compounds read low", "value": "0.639 (active)"},
      {"measurement": "normalized growth", "setting": "locus YDR502C, strain sam2, active compounds read low", "value": 0.973},
      {"measurement": "normalized growth", "setting": "locus YEL003W, strain gim4, active compounds read low", "value": 0.921},
      {"measurement": "normalized growth", "setting": "locus YEL037C, strain rad23, active compounds read low", "value": 1.02},
      {"measurement": "normalized growth", "setting": "locus YEL061C, strain CIN8 (second series), active compounds read low", "value": 1.01},
      {"measurement": "normalized growth", "setting": "locus YEL061C, strain CIN8, active compounds read low", "value": 1.02},
      {"measurement": "normalized growth", "setting": "locus YER015W, strain faa2, active compounds read low", "value": 0.981},
      {"measurement": "normalized growth", "setting": "locus YER016W, strain bim1, active compounds read low", "value": 0.969},
      {"measurement": "normalized growth", "setting": "locus YER110C, active compounds read low", "value": 0.989},
      {"measurement": "normalized growth", "setting": "locus YER111C, strain swi4, active compounds read low", "value": 1.03},
      {"measurement": "normalized growth", "setting": "locus YER155C, strain BEM2 (second series), active compounds read low", "value": 1.04},
      {"measurement": "normalized growth", "setting": "locus YER155C, strain BEM2, active compounds read low", "value": 1.03},
      {"measurement": "normalized growth", "setting": "locus YER167W, strain BCK2, active compounds read low", "value": 1},
      {"measurement": "normalized growth", "setting": "locus YFR010W, strain ubp6, active compounds read low", "value": 1},
      {"measurement": "normalized growth", "setting": "locus YGL078C, strain dbp3, active compounds read low", "value": 0.934},
      {"measurement": "normalized growth", "setting": "locus YGL086W, strain mad1, active compounds read low", "value": 0.953},
      {"measurement": "normalized growth", "setting": "locus YGL167C, strain pmr1, active compounds read low", "value": 1.01},
      {"measurement": "normalized growth", "setting": "locus YGL173C, strain kem1, active compounds read low", "value": 0.968},
      {"measurement": "normalized growth", "setting": "locus YGL227W, strain vid30, active compounds read low", "value": 1.03},
      {"measurement": "normalized growth", "setting": "locus YGL240W, strain doc1, active compounds read low", "value": 0.96},
      {"measurement": "normalized growth", "setting": "locus YGL248W, strain PDE1, active compounds read low", "value": 0.981},
      {"measurement": "normalized growth", "setting": "locus YGL253W, strain hxk2, active compounds read low", "value": "0.895 (active)"},
      {"measurement": "normalized growth", "setting": "locus YGR078C, strain PAC10, active compounds read low", "value": 0.967},
      {"measurement": "normalized growth", "setting": "locus YGR135W, strain pre9, active compounds read low", "value": 0.949},
      {"measurement": "normalized growth", "setting": "locus YGR252W, strain gcn5, active compounds read low", "value": "0.735 (active)"},
      {"measurement": "normalized growth", "setting": "locus YHR013C, strain ard1, active compounds read low", "value": 0.996},
      {"measurement": "normalized growth", "setting": "locus YHR027C, strain rpn1, active compounds read low", "value": 1.01},
      {"measurement": "normalized growth", "setting": "locus YHR030C, strain SLT2, active compounds read low", "value": "1.03 and 0.961"},
      {"measurement": "normalized growth", "setting": "locus YHR079C, strain IRE1 (second series), active compounds read low", "value": 1.01},
      {"measurement": "normalized growth", "setting": "locus YHR079C, strain IRE1, active compounds read low", "value": 0.954},
      {"measurement": "normalized growth", "setting": "locus YHR094C, strain hxt1, active compounds read low", "value": 1.01},
      {"measurement": "normalized growth", "setting": "locus YHR129C, strain ARP1, active compounds read low", "value": 1},
      {"measurement": "normalized growth", "setting": "locus YHR142W, strain chs7, active compounds read low", "value": 0.891},
      {"measurement": "normalized growth", "setting": "locus YHR200W, strain rpn10, active compounds read low", "value": 1},
      {"measurement": "normalized growth", "setting": "locus YIL066C, strain RNR3, active compounds read low", "value": 0.955},
      {"measurement": "normalized growth", "setting": "locus YIL073C, strain SPO22, active compounds read low", "value": 0.936},
      {"measurement": "normalized growth", "setting": "locus YIL125W, strain kgd1, active compounds read low", "value": 1},
      {"measurement": "normalized growth", "setting": "locus YIR030C, strain dcg1, active compounds read low", "value": 1},
      {"measurement": "normalized growth", "setting": "locus YJL092W, strain hpr5, active compounds read low", "value": 1.03},
      {"measurement": "normalized growth", "setting": "locus YJL095W, strain BCK1 (second series), active compounds read low", "value": 0.997},
      {"measurement": "normalized growth", "setting": "locus YJL095W, strain BCK1, active compounds read low", "value": "0.978 and 0.961"},
      {"measurement": "normalized growth", "setting": "locus YJL115W, strain asf1, active compounds read low", "value": 1.02},
      {"measurement": "normalized growth", "setting": "locus YJL129C, strain trk1, active compounds read low", "value": 0.889},
      {"measurement": "normalized growth", "setting": "locus YJL134W, strain LCB3, active compounds read low", "value": 1.02},
      {"measurement": "normalized growth", "setting": "locus YJL154C, strain vps35, active compounds read low", "value": 1.02},
      {"measurement": "normalized growth", "setting": "locus YJL164C, strain tpk1, active compounds read low", "value": "0.916 (active)"},
      {"measurement": "normalized growth", "setting": "locus YJL166W, strain qcr8, active compounds read low", "value": 0.971},
      {"measurement": "normalized growth", "setting": "locus YJL168C, strain set2, active compounds read low", "value": 0.997},
      {"measurement": "normalized growth", "setting": "locus YJL187C, strain SWE1 (second series), active compounds read low", "value": 0.966},
      {"measurement": "normalized growth", "setting": "locus YJL187C, strain SWE1, active compounds read low", "value": 1.01},
      {"measurement": "normalized growth", "setting": "locus YJR043C, strain POL32, active compounds read low", "value": 0.938}
    ]}
  ]
}
